This note sets out measurements from PubChem BioAssay (NCATS).

Inconclusive results are not listed. A call without a number means that no potency is given here. Activity calls are given as the source filed them. Calls come from the whole dose curve; as a rule, active = well fitted inhibition curve with a large enough effect; inconclusive = small, poorly fitted or top-dose-only effect; inactive = no such curve, though single readings can be large or run the other way.
Potency is the fitted concentration of half-maximal effect.

The experiment in a line: BET inhibitor-based combinations targeting novel dependencies in MECOM-rearranged (r) AML: UCSD-AML1 cell line (AID 2202235). Note: nearly all actives have a fitted effect of over 40% in size. The note with it: UCSD-AML1 AML cells viability, CellTiter-Glo, 48 h; series mostly up to 46 µM. An outline of the steps:
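Luminescent ATP readout (CellTiter-Glo, 15 min at room temperature) after 48 hr drug exposure gave viability. Dose-response curves, normalized to DMSO and empty-well controls, were summarized as area under the curve and its mean-centred Z-score.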
For the compound `N#Cc1ccc(-c2c(-c3ncn[nH]3)sc(N3CCOCC3)c2C#N)c(F)c1`, the Potency was 1.32 µM (active).
The figure for `c1ccc(-c2cc(CCC3CCNCC3)c3ccccc3n2)cc1` is 26.3 µM (active); for `CC(C)n1c(=O)cc(N[C@@H](C)c2ccccc2)[nH]c1=O` it is “inactive”.
In the case of `COC(=O)Nc1nc2ccc(S(=O)c3ccccc3)cc2[nH]1` (configuration not stated) it was 7.42 µM (active); in that of `CC(=O)Nc1ccc(O)cc1`, “inactive”.
Take `Nc1nc(-c2nn(Cc3ccccc3F)c3ncccc23)ncc1C1CC1`: the Potency was 14.8 µM (active).
The entry for `O=C(O)C[C@H]1CCc2c1[nH]c1ccc(OCc3ccc(C4CCCC4)c(C(F)(F)F)c3)cc21` is “inactive”.
In the case of `Cn1cc(-c2ccc(-c3cncc(Cl)c3N3CCC4(CCNC4=O)CC3)cc2)cn1` it was “inactive”; in that of `CN1C/C=C/CCOc2cccc(c2)-c2ccnc(n2)Nc2cccc(c2)C1`, 0.148 µM (active).
In the case of `CCC(=O)N1CCOc2c(cc(-c3cc(OC)cc(OC)c3)cc2C(=O)N[C@H]2CCCN(C)C2)C1`, the Potency is 20.9 µM (active).
The figure for `CN1CCCN(C(=O)c2cccc(-c3ccc(/C=C4/C(=O)Nc5ccc(Cl)cc54)o3)c2)CC1` is 1.32 µM (active); for `C[C@@H]1Cc2c([nH]c3ccccc23)[C@@H](c2c(F)cc(/C=C/C(=O)O)cc2F)N1CC(C)(C)F` it is “inactive”.
The figure for `Cc1cc2cc(Oc3ccnc(Nc4cccc(CS(=O)(=O)NCCN(C)C)c4)n3)ccc2[nH]1` is 16.6 µM (active).
On to `CCCN(CCC)C(=O)C1=Cc2ccc(-c3ccc(C(=O)N4CCCC4)cc3)cc2N=C(N)C1`, for which the Potency entry is “inactive”.
The figure for `CC(C)Oc1ccc(C(=O)N[C@H](CNC(=O)CN(C)C)Cc2ccc(-c3cn4cccc([C@H](C)O)c4n3)cc2)cc1Cl` is 0.332 µM (active); for `[O-][n+]1cccc(-c2nc3c(Cl)cccc3cc2[C@@H](Nc2ncnc3cccnc23)C(F)(F)F)c1` it is 6.61 µM (active); for `CC(=O)N1CCC(Nc2cc(C(=O)NC[C@H](O)CN3CCc4ccccc4C3)ncn2)CC1` it is “inactive”.
For `CC(C)n1cc(-c2ccc3c(c2)N(C)CC3)c2c(NS(=O)(=O)c3ccn(C)n3)ccnc21`, the Potency result is “inactive”.
The entry for `CC1c2cccc(O)c2C(O)=C2C(=O)C3(O)C(O)=C(C(N)=O)C(=O)C(N(C)C)C3C(O)C21` (configuration not stated) is “inactive”; for `CCOC(=O)N[C@@H]1CC[C@@H]2[C@@H](C1)C[C@H]1C(=O)O[C@H](C)[C@H]1[C@H]2/C=C/c1ccc(-c2cccc(F)c2)cn1` it is “inactive”.
The figure for `N#CCC1(n2cc(-c3ncnc4[nH]ccc34)cn2)CN(C2CCN(C(=O)c3ccnc(C(F)(F)F)c3F)CC2)C1` is 3.72 µM (active); for `C=CC(=O)N1CCC(C2CCNc3c(C(N)=O)c(-c4ccc(Oc5ccccc5)cc4)nn32)CC1` (configuration not stated) it is “inactive”.
